# Bioassay records (PubChem)
# PostGolgi ctrl: growth of the yeast control strain, post-Golgi counter-screen; efflux-deficient yeast background strain, growth absorbance A615, 16 h; inhibition, % at 10 µM; 98,000 compounds, 5% hits; AID 738
# CYP2C19 activ: increases human CYP2C19 enzyme activity | 96,000 tested, under 10 active | P33261 | activation factor at 5 µM | recombinant CYP2C19, luciferin-H EGE luminescence; active compounds read high; 0 = fully inhibited enzyme, 1 = untreated enzyme;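 active = activation factor of at least 2 at 5 µM in the primary screen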;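 note: 0 = wells with 2.5 mM tranylcypromine and 1 = vehicle-only wells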
# Target sequence (P33261 whole entry, looked up): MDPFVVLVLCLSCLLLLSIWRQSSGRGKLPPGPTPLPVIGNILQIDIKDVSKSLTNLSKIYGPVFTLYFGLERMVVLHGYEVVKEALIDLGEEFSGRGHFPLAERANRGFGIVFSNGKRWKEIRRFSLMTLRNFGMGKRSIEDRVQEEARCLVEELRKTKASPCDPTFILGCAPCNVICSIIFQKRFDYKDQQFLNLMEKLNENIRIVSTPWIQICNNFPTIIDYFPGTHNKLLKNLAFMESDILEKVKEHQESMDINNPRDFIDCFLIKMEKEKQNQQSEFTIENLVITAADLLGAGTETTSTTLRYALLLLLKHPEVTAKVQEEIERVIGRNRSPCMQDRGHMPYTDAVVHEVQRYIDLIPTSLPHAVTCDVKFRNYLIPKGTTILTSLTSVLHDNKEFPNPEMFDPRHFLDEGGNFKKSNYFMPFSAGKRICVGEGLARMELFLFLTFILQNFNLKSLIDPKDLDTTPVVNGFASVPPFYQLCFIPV
# CYP2C19 inh: inhibitors of human CYP2C19. P33261. CYP2C19 Supersomes, luciferin-H EGE luminescence, 30 min. inhibition, % at 5 µM. 96,000 compounds, 21% hits. AID 778;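 active = CYP2C19 inhibition above a set limit at 5 µM in the primary screen, cut at about 50% in these data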;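 note: plate controls were negative control wells for no effect and 2.5 mM tranylcypromine positive control for full effect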
# CYP2C9 activ: CYP2C9 (human) activation; recombinant CYP2C9, luciferin-H conversion, luminescence; active compounds read high; factor 1 = untreated enzyme, 0 = blocked; P11712; activation factor at 5 µM; 96,000 compounds, 1.4% hits; AID 1024;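 active = activation factor of 2 or more for CYP2C9 at a 5 µM dose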;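 note: 0 = sulfaphenazole-blocked wells and 1 = vehicle-only wells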
# CYP2C9 inh: inhibitors of human CYP2C9. inhibition, % at 5 µM. P11712. CYP2C9 Supersomes, luciferin-H conversion, luminescence. 96,000 compounds, 20% hits;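 active = blocking of liver enzyme CYP2C9 beyond about 50% at 5 µM, limit read from the data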
# PostGolgi yeast: growth inhibition of a yeast mutant, post-Golgi transport screen; 98,000 compounds, 0.9% hits; post-Golgi transport phenotypic cell assay; inhibition, % at 10 µM; AID 739;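 note: yeast cells grown in 1536-well plates; yeast grown about 18 h at 30C before absorbance read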
# Numbers without * were called inactive; / = no result shown. In the library only some 32% were active in any assay of this set; here they are far more common. Cut-off read from the data, not from the text of the source, unless noted: active = inhibition above about 30%; inactive = the rest.
SMILES,PostGolgi ctrl,CYP2C19 activ,CYP2C19 inh,CYP2C9 activ,CYP2C9 inh,PostGolgi yeast
COc1cc(NC(=O)CN2C(=O)c3ccccc3C2=O)c(C(=O)O)cc1OC,-1.1,1.2,-16.2,1,3.4,3.7
Cc1ccc(N(CC(=O)Nc2cc(Cl)ccc2Oc2ccccc2)S(C)(=O)=O)c(C)c1,12.8,0.4,60.9*,0.5,46.0,0.0
CCOC(=O)c1c(C)[nH]c(C(=O)COC(=O)c2ccccn2)c1C,10.6,0.7,34.1,0.4,55.6*,-4.8
CCn1cc(SCC(=O)NCc2ccc3c(c2)OCO3)c2ccccc21,35.9*,0,96.7*,0.8,23.3,-5.0
CCN1C(=O)C2(Nc3ccccc3-c3nc4ccccc4n32)c2cc(OC)ccc21 (stereo not drawn),6.5,0.7,33.5,0.3,68.9*,8.8
CCn1ncc(C2=NOC(C(=O)NCCc3ccccc3)C2)c1C (stereo not drawn),5.9,1,-0.1,1,-4.3,-1.8
Cc1ccnc(NS(=O)(=O)c2ccc(NC(=O)C34CC5CC(C)(CC(C)(C5)C3)C4)cc2)n1,-6.2,1,-1.2,0.4,58.4*,0.0
COc1ccc(Oc2nc(-c3ccccc3)ncc2S(=O)(=O)c2ccccc2)cc1,14.4,0.9,6.9,0.9,8.5,-4.0
Cc1cc(/C=N/n2cnnc2)c(C)n1-c1ccc2c(c1)OCO2,3.0,0,100.2*,0.1,88.4*,-4.0
COc1ccc(Nc2nc(Nc3ccc(OC)cc3)nc(SC3=NCCS3)n2)cc1,18.2,0.4,58.8*,0.4,64.1*,16.1
O=C(NCc1cccnc1)c1cnc2sccn2c1=O,9.6,1,2.3,1.1,-10.6,1.3
CC12CN3CC(C)(CN(C1)C3c1ccc(Br)cc1O)C2 (stereo not drawn),13.0,0.8,22.0,0.9,5.6,-8.0
Cc1ccccc1S(=O)(=O)Cc1ccc(C(=O)N2CCN(C3CCCCC3)CC2)o1,-1.9,/,/,/,/,3.7
CC(CCCC(C)(C)O)NCCO (stereo not drawn),/,1,2.4,1,4.4,/
CC(C)CC(=O)CN1C(=O)C2(OCCO2)c2ccccc21,7.3,0.8,22.2,1,-3.1,-9.3
COc1ccc(CC(=O)n2c(CC#N)nc3ccccc32)cc1OC,-8.7,0.9,6.2,0.7,35.0,-9.2
COc1ccccc1NC(=O)N(Cc1ccco1)Cc1cc2cc(C)cc(C)c2[nH]c1=O,67.1*,0.4,59.8*,0.4,61.5*,-11.0
CC(=O)Nc1ccc(S(=O)(=O)NC(CC(=O)NCCc2ccccc2)C(C)C)cc1 (stereo not drawn),4.5,0.6,36.2,0.7,30.7,-5.0
CCOC(=O)c1cnc(N2CCOCC2)[nH]c1=O,-6.9,1.1,-10.2,1,-0.2,-2.9
Cc1cc(C)cc(CC(Cc2nc3ccccc3[nH]2)c2nc3ccccc3[nH]2)c1 (stereo not drawn),9.8,0,97.0*,0.2,77.0*,-6.9
O=C(Cn1cc(C(=O)C2CC2)c2ccccc21)NCc1ccc2c(c1)OCO2,3.6,0.2,81.4*,0.7,31.5,5.9
COc1cccc(C2=CC(c3ccccc3)n3ncnc3N2)c1 (stereo not drawn),5.8,0.5,54.9*,0.4,55.2*,0.3
Cc1cc(C)c(S(=O)(=O)Nc2ccc[nH]c2=O)c(C)c1,20.9,0.2,84.8*,4*,-303.5,2.8
C=CCn1c(SCC(=O)NCc2cccs2)nnc1C1CCCCC1,-1.2,0.7,25.7,0.9,14.9,-7.1
CC(O)(CS(=O)(=O)Cc1ccccc1)C(=O)Nc1ccc(C(F)(F)F)cc1 (stereo not drawn),12.7,0.5,45.4,0.9,14.8,2.4
SMILES,PostGolgi ctrl,CYP2C19 activ,CYP2C19 inh,CYP2C9 activ,CYP2C9 inh,PostGolgi yeast
CCc1c(C)nc2ncnn2c1N1CCC(C(=O)NCc2cccc(OC)c2)CC1,15.8,0.9,5.9,1,-2.1,-3.2
CSc1nccn1CC(=O)Nc1ccc(F)cc1,2.3,0.4,63.0*,0.9,6.7,-4.2
NC(=O)CSc1nnc2sc3ccccc3n12,-1.6,1.1,-5.4,1.1,-13.2,0.8
O=C(N=c1nc2ccccn2s1)c1ccccc1,/,0.2,76.3*,0.6,35.8,/
CCOC(=O)c1c(C)[nH]c(C)c1C(=O)Cn1nnc(-c2ccccc2C)n1,26.2,/,/,/,/,-3.3
COc1ccccc1OCc1nc2ccccc2[nH]1,-6.3,0.3,73.7*,0.7,26.0,-2.8
